Results from PubChem BioAssay AID588689 (Southern Research Specialized Biocontainment Screening …, 2011).
Out of some 340,000 compounds screened, about 1,000 (0.29%) were called active. No stated cut-off is given here; in the data, inconclusive means inhibition above about 29% without an active follow-up result; inactive means below that. These entries were drawn from the full list. Entries with a potency or affinity are not part of this list.

Target: Genome polyprotein (Dengue virus type 2 (strain 16681-PDK53)) (UniProt P29991)
Assay: Dengue-2 NS5 methyltransferase inhibitors, primary screen, biochemical, confirmation dose response (AID 588689)
Settings: Dengue-2 NS5 methyltransferase capping enzyme assay, at 25 µM, stronger effect = higher value
[1] = measured here: pilot screen replicate inhibition

Row | SMILES | inhibition | inhibition [1] [%]
1 | CCOC(=O)c1c(C)[nH]c(C(=O)OCC(=O)NC2(C#N)CCCCC2)c1C | -11.6% (inactive) | 
2 | O=c1n(Cc2ccccc2F)c2ccccc2n1Cc1ccccc1F | -3.2% (inactive) | 
3 | FC(F)(F)c1ccccc1/C=N/n1c(C2CCCCC2)n[nH]c1=S | 10.6% (inactive) | 
4 | COc1ccc(N=C2SC(C(=O)O)CC(=O)N2C)cc1 (stereo unspecified) | 0.68% (inactive) | 
5 | COc1cccc(NC(=O)CN(C)C(=O)c2cccc(S(=O)(=O)N3CCN(c4ccccc4)CC3)c2)c1 | -6.1% (inactive) | 
6 | O=C(COc1ccc(S(=O)(=O)N2CCCCC2)cc1)NCC1CCCO1 (stereo unspecified) | -5.9% (inactive) | 
7 | Cc1nnc(NCCc2ccccc2)c2ccccc12 | -6.68% (inactive) | 
8 | O=C(/C=C/c1cccc([N+](=O)[O-])c1)OCC(=O)N1CCN(C(=O)c2ccco2)CC1 | 0.39% (inactive) | 
9 | COc1cccc(NC(=O)C2CCCN2C(=O)Nc2ccccc2F)c1 (stereo unspecified) | -4.94% (inactive) | 
10 | Oc1ccc2ccccc2c1CN1CCN(C/C=C/c2ccccc2)CC1 | -14.3% (inactive) | 
11 | O=C(O)c1ccc(N2C(=O)/C(=C/C=C/c3ccccc3)SC2=S)cc1 | 16% (inactive) | 
12 | CC(/C=C1\SC(=S)N(CCCC(=O)Nc2ccc(C(=O)O)cc2)C1=O)=C\c1ccccc1 | 11.7% (inactive) | 
13 | COc1ccc(NC(=O)CN(C)C(=O)c2cccc(S(=O)(=O)N3CCN(C)CC3)c2)cc1 | -5.07% (inactive) | 
14 | CCOC(=O)c1c(NC(=O)C2C3C=CC(C3)C2C(=O)O)sc2c1CC(C)CC2 (stereo unspecified) | 7.29% (inactive) | 
15 | CCOC(=O)c1c(NC(=O)C2C3C=CC(C3)C2C(=O)O)sc2c1CCCC2 (stereo unspecified) | 4.37% (inactive) | 
16 | CCOC(=O)c1c(NC(=O)C2C3C=CC(C3)C2C(=O)O)sc2c1CCC(C)C2 (stereo unspecified) | -2.91% (inactive) | 
17 | CCOC(=O)c1c(NC(=O)C2C3CCC(O3)C2C(=O)O)sc2c1CCC(CC)C2 (stereo unspecified) | 4.42% (inactive) | 
18 | COc1cc2c(cc1OC)C(C(N)=O)NCC2 (stereo unspecified) | 0.81% (inactive) | 
19 | O=C(CN1CCN(c2ccccc2F)CC1)c1ccc(O)c(O)c1 | 6.62% (inactive) | 
20 | CNS(=O)(=O)c1cccc(C(=O)OCC(=O)Nc2ccc(OC)cc2[N+](=O)[O-])c1 | 6.24% (inactive) | 
21 | CCCCC(=O)Nc1cc(Cl)ccc1C(=O)O | 1.56% (inactive) | 
22 | COc1ccc(NC(=O)Cc2ccc(Cl)cc2Cl)cn1 | -4.71% (inactive) | 
23 | CCC(=O)Nc1cc(Cl)ccc1C(=O)O | -5.46% (inactive) | 
24 | COc1ccc(Nc2ccc(Cl)cc2)c(C(=O)O)c1 | 9.44% (inactive) | 

Row | SMILES | inhibition | inhibition [1] [%]
25 | CC(C)(C)c1ccc(S(=O)(=O)N2CCN(c3ncccn3)CC2)cc1 | -5.15% (inactive) | 
26 | O=C(OCCCOC(=O)c1cc[n+]([O-])cc1)c1cc[n+]([O-])cc1 | -7.73% (inactive) | 
27 | CN(C)/C=C1\C(=O)N(c2ccc(Oc3ccccc3)cc2)CS1=O (stereo unspecified) | -8.86% (inactive) | 4.42
28 | C=CCN1C(=O)C(Cc2ccc(F)cc2)S/C1=N/N=C/c1cccs1 (stereo unspecified) | -3.47% (inactive) | 
29 | O=C(Nc1sc2c(c1C(=O)O)CCC2)c1cccc(Cl)c1 | 15.2% (inactive) | 
30 | Cc1cccc(C(=O)Nc2sc3c(c2C(=O)O)CCCC3)c1 | 2.61% (inactive) | 
31 | CC(=O)c1cccc(NC(=O)C23CC4CC(C2)CC(n2cncn2)(C4)C3)c1 | -0.64% (inactive) | 
32 | NCCCC[C@@H](C(=O)NCCCCCCCCCCC(=O)N1CCNCC1)n1cc(CCCC(=O)O)nn1 | -0.8% (inactive) | 
33 | Cc1cc2ccccc2n2c(SCC(=O)N3CCOCC3)nnc12 | -8.09% (inactive) | 
34 | COc1ccc(CNC(=O)C(C)OC(=O)CCN2C(=O)C3CC=CCC3C2=O)cc1 (stereo unspecified) | 2.89% (inactive) | 
35 | CC1Cc2ccccc2N1C(=O)CSc1ncccn1 (stereo unspecified) | -4.43% (inactive) | 
36 | COc1cc(Br)cc(/C=C/c2ccc3cccc(O)c3n2)c1OC | 13.2% (inactive) | 
37 | C=CCOc1ccc(/C=C\c2nc(O)c([N+](=O)[O-])c(=O)[nH]2)cc1OC | 0.57% (inactive) | 
38 | COc1ccc2cc(/C=N/NC(=O)CSCc3ccc([N+](=O)[O-])cc3)c(Cl)nc2c1 | 4.46% (inactive) | 
39 | Cc1ccc(SCc2[nH]nc3c2C2(C(=O)Nc4ccc(F)cc42)C(C#N)=C(N)O3)cc1 (stereo unspecified) | 2.51% (inactive) | 3.94
40 | CCSc1nnc2c(n1)OC(C)(C)Nc1ccccc1-2 | -5.52% (inactive) | 
41 | CSc1nnc2c(n1)OC1(Nc3ccccc3-2)C(=O)Nc2ccccc21 (stereo unspecified) | 3.9% (inactive) | 
42 | c1ccc(CSc2nnc3c(n2)OC(c2ccco2)Nc2ccccc2-3)cc1 (stereo unspecified) | -0.8% (inactive) | 
43 | O=C(CSc1nnc(Cc2ccccc2)n1-c1ccc(Cl)cc1)N1CCOCC1 | -3.47% (inactive) | 
44 | N=C1C(c2ccccc2)=C(O)C2CCc3ccccc3N12 (stereo unspecified) | -2.07% (inactive) | 
45 | CC(=O)N1CCN(c2ccc([N+](=O)[O-])cc2C#N)CC1 | -1.43% (inactive) | 
46 | O=C1N/C(=C/c2cccn2-c2ccc(F)cc2)C(=O)N1Cc1ccccc1 | -0.68% (inactive) | 
47 | O=C1NC(=O)N(Cc2ccccc2)C1=O | 0% (inactive) | 
48 | O=C(CN1CCN(c2ccc(F)cc2)CC1)c1ccc2c(c1)OCO2 | -2.07% (inactive) | 

Row | SMILES | inhibition | inhibition [1] [%]
49 | CC(=O)OC1C([N+]2(C)CCCCC2)C[C@H]2C3CC[C@H]4C[C@H](OC(C)=O)C([N+]5(C)CCCCC5)CC4(C)[C@H]3CCC12C (stereo partly specified) | -1.47% (inactive) | 
50 | O=C1C(SCCO)=C(SCCO)C(=O)c2ccccc21 | -3.66% (inactive) | 
51 | Cn1c(SCc2ccccc2)nccc1=O | 1.94% (inactive) | 
52 | COc1ccc(Nc2ncnc3sc(-c4ccccc4)cc23)cc1 | -5.46% (inactive) | 
53 | O=C(NN1C(=O)/C(=C/c2cccs2)SC1=S)c1ccncc1 | -4.6% (inactive) | 
54 | O=C(NN1C(=O)/C(=C/c2cccs2)SC1=S)c1ccccc1 | -1.93% (inactive) | 
55 | CCN1C(=O)/C(=C/c2cccs2)S/C1=N\S(=O)(=O)c1ccc(C)cc1 | -2.56% (inactive) | 
56 | Cc1ccc(S(=O)(=O)NN2C(=O)/C(=C/c3ccccn3)SC2=S)cc1 | 14% (inactive) | 
57 | Cc1cc(C)cc(OCC(=O)N/N=C/c2ccccn2)c1 | 6.27% (inactive) | 
58 | COc1cc2c(cc1OC)C(c1cccs1)N(C(=S)NC(C)C)CC2 (stereo unspecified) | -5.35% (inactive) | 
59 | Cc1ccc(-c2nnn(CC(=O)N(Cc3ccccc3)C(C(=O)NC(C)(C)C)c3ccncc3)n2)o1 (stereo unspecified) | -0.68% (inactive) | 
60 | Cc1cccc(C)c1OCC(O)Cn1c2ccccc2c2ccccc21 (stereo unspecified) | -10.5% (inactive) | 
61 | CCCc1c(C)c2ccccc2[nH]c1=O | -1.65% (inactive) | 
62 | Cc1ccc(C(=O)O)cc1NS(=O)(=O)c1ccc2c(c1)oc(=O)n2C | -6.53% (inactive) | 
63 | Cc1cc(C)cc(N2C(=O)C=CC2=O)c1 | -24.7% (inactive) | 
64 | O=C(O)c1cc(C(=O)O)cc(N2C(=O)CSC2=S)c1 | -4.42% (inactive) | 
65 | O=C(O)c1cccc(N2C(=O)C3CC=CCC3C2=O)c1 (stereo unspecified) | -1.37% (inactive) | 
66 | O=C(O)c1cccc(N2C(=O)c3ccc4c5c(ccc(c35)C2=O)C(=O)N(c2cccc(C(=O)O)c2)C4=O)c1 | 16.5% (inactive) | 
67 | N/C(=N\OC(=O)Oc1ccccc1)c1ccc(Cl)cc1 | 2.93% (inactive) | 
68 | COc1ccc(CNC(=O)c2cc(=O)c3cc(C)cc(C)c3o2)cc1 | -5.29% (inactive) | 
69 | O=[N+]([O-])c1ccc(SCc2c(F)cccc2Cl)nc1 | -6.18% (inactive) | 
70 | O=C(O)/C=C/C(=O)Nc1ccc(C(=O)c2ccccc2)cc1 | -4.59% (inactive) | 
71 | O=C(O)/C=C/C(=O)Nc1ccc(-c2ccccc2)cc1 | -12.6% (inactive) | 
72 | CC(C)CN(C(=O)CCCSc1nc2ccccc2[nH]1)c1c(N)n(Cc2ccccc2)c(=O)[nH]c1=O | 2.91% (inactive) | 

Row | SMILES | inhibition | inhibition [1] [%]
73 | CC1(C)Cc2c(sc3[nH]c(=S)[nH]c(=O)c23)CO1 | -1.64% (inactive) | 
74 | CCC1(C)Cc2c(sc3[nH]c(=S)[nH]c(=S)c23)CO1 (stereo unspecified) | -4.57% (inactive) | 
75 | O=S(=O)(/N=C(\Nc1ccc(F)cc1)C(F)(F)F)c1ccccc1 | 3.78% (inactive) | 
76 | COc1ccc(C(=O)C(C)Oc2cccc(NC(=O)c3cccc([N+](=O)[O-])c3)c2)cc1 (stereo unspecified) | 3.25% (inactive) | 
77 | Cc1ccccc1N=Nc1ccc(O)c2ncccc12 | -2.17% (inactive) | 
78 | NS(=O)(=O)c1ccc(N=Nc2ccc(O)c3ncccc23)cc1 | 13.7% (inactive) | 
79 | CCN(CC)c1nc2ccccc2n(Cc2cccc(OC)c2)c1=O | -2.37% (inactive) | 
80 | Cc1ccc(S(=O)(=O)N2CCC[C@H]2C(=O)OCC(=O)c2ccc3c(c2)NC(=O)CO3)cc1 | -4.71% (inactive) | 
81 | O=C(Cc1cccc2ccccc12)Nc1cc(Cl)ccc1C(=O)O | -1.36% (inactive) | 
82 | O=C(COc1ccccc1C(=O)O)Nc1cccc2ccccc12 | 1.47% (inactive) | 
83 | O=C(COc1ccccc1[N+](=O)[O-])Nc1cc(Cl)ccc1C(=O)O | 0% (inactive) | 
84 | CC(=O)Nc1ccccc1NC(=O)COc1cccc2ccccc12 | -2.63% (inactive) | 
85 | COc1cc(C(C(=O)NC2CCCC2)N(CCO)C(=O)Cn2nnc(-c3ccc(C)o3)n2)ccc1O (stereo unspecified) | 0.83% (inactive) | 
86 | COc1ccc(CCNC(=O)CN(c2cc(OC)ccc2OC)S(=O)(=O)c2ccccc2)cc1 | -15.3% (inactive) | 
87 | N#CC1(c2ccccc2)CCC(=NNS(=O)(=O)c2ccccc2)CC1 (stereo unspecified) | -6.67% (inactive) | 
88 | CCn1c(SCC(=O)NC2CCCCC2)nnc1-c1cccs1 | -2.08% (inactive) | 
89 | Cc1[nH]n(-c2ccccc2)c(=O)c1-c1ccc(Cl)cc1 | -1.62% (inactive) | 
90 | CCCc1[nH][nH]c(=O)c1C(c1ccc(Cl)cc1)C(C#N)C#N (stereo unspecified) | -8.33% (inactive) | 
91 | COc1ccc(C(c2c(C)[nH]n(C(N)=S)c2=O)C(C#N)C#N)cc1 (stereo unspecified) | 28% (inactive) | 
92 | Cc1[nH]n(-c2ccccc2)c(=O)c1C(C[N+](=O)[O-])c1ccc(Cl)cc1 (stereo unspecified) | 4.51% (inactive) | 
93 | Cc1[nH]n(-c2ccccc2)c(=O)c1C(C[N+](=O)[O-])c1ccc(Br)cc1 (stereo unspecified) | 12.4% (inactive) | 
94 | CCCc1[nH][nH]c(=O)c1C(c1ccc(Br)cc1)C(C#N)C#N (stereo unspecified) | -1.4% (inactive) | 
